Each structure is given as a SMILES string.

This assay concerns RAW-Dual (murine macrophage reporter line). The assay is described as follows: viability score (confluency relative to resting cells, overnight) (fraction); higher = more viable, active = viable (0.7 or more). Conditions: modulator concentration 10 µM. The method, boiled down: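 RAW-Dual macrophages in 384-well plates were incubated overnight with compound, final concentration 10 μM. Confluency images from IncuCyte were processed in IncuCyte software into two masks covering all imaged wells. The viability score is each well's confluency relative to resting cells, and a compound met the cutoff when both masks exceeded 70% of resting cells.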
`CC(=O)c1c(C(C)=O)c(C)n(-c2ccccc2N)c1C`: the viability score was 1.01 (active).
As for `O=C(NC1CC(=O)N(c2ccc(F)cc2)C1)c1ccc(Cl)cc1` (stereo not drawn), the viability score was 0.991 (active).
Regarding `O=C(CN(CCc1ccccc1)S(=O)(=O)c1ccc(Cl)cc1)NCc1ccncc1`, the viability score is 1.01 (active).
Consider `N#Cc1c(NC(NC(=O)c2cccs2)C(Cl)(Cl)Cl)sc2c1CCCC2` (stereo not drawn), for which the viability score was 0.986 (active).
Under `O=C(Nc1nc(CC(=O)N2CCc3ccccc3C2)cs1)c1ccc(Cl)cc1` stands 1.01 (active); under `COC(=O)C1=C(C)N(Cc2ccccc2)C(=O)C1=Cc1ccc(C)cc1`, 0.998 (active).
In the case of `O=C(Nc1ccc([N+](=O)[O-])cc1Cl)c1cc(Cl)ccc1O` [Prestw-40] it was 1.01 (active); in that of `CC(=O)Nc1ccc(S(=O)(=O)N2CCC(Oc3cc(C)nc(C)n3)C2)cc1` (stereo not drawn), 0.97 (active).
Under `Cc1cc(-c2ccc(N=Cc3ccc(Cl)c([N+](=O)[O-])c3)c(C)c2)ccc1N=Cc1ccc(Cl)c([N+](=O)[O-])c1` stands 1 (active).
`COc1ccc(C(=O)C=Cc2cc(OC)c(OC)c(OC)c2)c(O)c1`: the viability score is 0.794 (active).
Consider `COc1cc(-c2nnc(SCc3ccc([N+](=O)[O-])cc3)n2-c2ccccc2)cc(OC)c1OC`, for which the viability score is 1.01 (active).
Turning to `CCN(CC)c1ccc2cc(-c3nnc(NCc4ccccc4)s3)c(=O)oc2c1`, the viability score was 0.997 (active).
Take `Cc1cc(C)nc(NS(=O)(=O)c2ccc(NC(=O)C=Cc3cccc4ccccc34)cc2)n1`: the viability score is 0.956 (active).
`COc1cc(C=C2SC(=S)NC2=O)ccc1OCCC(C)C`: the viability score is 1 (active).
Consider `Cc1[nH]c(/C=C2\C(=O)Nc3ccccc32)c(C)c1CCC(=O)O`, for which the viability score was 0.993 (active).
In the case of `Cc1cc(C)n(N=Cc2c[nH]c3ccccc23)c(=O)c1C#N` it was 1.03 (active).
Turning to `CC(=O)c1ccc(NC(=O)CSc2ccc(-c3ccc4c(c3)OCO4)nn2)cc1`, the viability score is 0.99 (active).
Under `CN(C)CC#CCNC(=O)Nc1ccc(C(F)(F)F)cc1` stands 1 (active); under `O=C(CCc1csc(NC(=O)c2ccco2)n1)Nc1ccc(Cl)cc1`, 0.974 (active).
On to `COc1cccc2c1C(=O)c1c(O)c3c(c(O)c1C2=O)C[C@@](O)(C(=O)CO)C[C@@H]3O[C@H]1C[C@H](N)[C@@H](O)[C@H](C)O1.Cl`, for which the viability score was 0.105 (inactive).
With `COc1ccc([C@@H]2Sc3ccccc3N(CCN(C)C)C(=O)[C@@H]2OC(C)=O)cc1.Cl`, the viability score was 0.985 (active).
Regarding `COc1ccc(Cc2nnc(C3CCN(S(C)(=O)=O)CC3)s2)cc1`, the viability score was 0.994 (active).
In the case of `CCOc1ccc(OCCCCOc2cccc(C)c2)cc1` it was 1.01 (active).

Source of the values: the supplement of paper PMC10646978.
